# Assay outcomes from PubChem.
# This is a sample that favours compounds with a hit; in the whole collection about 2.4% have one here.
# FEN1 inhibitor: human FEN1 inhibition. P39748. Recombinant FEN1 flap cleavage, fluorescence, 15 min. Potency, µM (highest dose often 114 µM), inactives show top-dose activity change, negative = inhibition, usual class: inhibitors. actives 0.35% (n = 390,000); also: % is scaled to controls: 0 for no effect and ±100 for the full control effect; nearly all actives have a fitted effect of over 65% in size
#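 Potency values derive from four-parameter Hill fits of normalized qHTS data. The reaction used 10 nM FEN1 preincubated 15 min at room temperature with compound, then 50 nM DNA substrate, read at 0 and 15 min.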
# Pol kappa inh: inhibitors of human DNA polymerase kappa; AID 588579; Potency, µM (doses to about 107 µM), inactives show top-dose activity, negative = inhibition, most hits filed as inhibitors; actives 0.53% (n = 400,000); Q9UBT6; purified Pol kappa, fluorescent DNA synthesis assay, 10 min; also: % is scaled to controls: 0 for no effect and ±100 for the full control effect
# Target sequence (Q9UBT6 whole entry, looked up): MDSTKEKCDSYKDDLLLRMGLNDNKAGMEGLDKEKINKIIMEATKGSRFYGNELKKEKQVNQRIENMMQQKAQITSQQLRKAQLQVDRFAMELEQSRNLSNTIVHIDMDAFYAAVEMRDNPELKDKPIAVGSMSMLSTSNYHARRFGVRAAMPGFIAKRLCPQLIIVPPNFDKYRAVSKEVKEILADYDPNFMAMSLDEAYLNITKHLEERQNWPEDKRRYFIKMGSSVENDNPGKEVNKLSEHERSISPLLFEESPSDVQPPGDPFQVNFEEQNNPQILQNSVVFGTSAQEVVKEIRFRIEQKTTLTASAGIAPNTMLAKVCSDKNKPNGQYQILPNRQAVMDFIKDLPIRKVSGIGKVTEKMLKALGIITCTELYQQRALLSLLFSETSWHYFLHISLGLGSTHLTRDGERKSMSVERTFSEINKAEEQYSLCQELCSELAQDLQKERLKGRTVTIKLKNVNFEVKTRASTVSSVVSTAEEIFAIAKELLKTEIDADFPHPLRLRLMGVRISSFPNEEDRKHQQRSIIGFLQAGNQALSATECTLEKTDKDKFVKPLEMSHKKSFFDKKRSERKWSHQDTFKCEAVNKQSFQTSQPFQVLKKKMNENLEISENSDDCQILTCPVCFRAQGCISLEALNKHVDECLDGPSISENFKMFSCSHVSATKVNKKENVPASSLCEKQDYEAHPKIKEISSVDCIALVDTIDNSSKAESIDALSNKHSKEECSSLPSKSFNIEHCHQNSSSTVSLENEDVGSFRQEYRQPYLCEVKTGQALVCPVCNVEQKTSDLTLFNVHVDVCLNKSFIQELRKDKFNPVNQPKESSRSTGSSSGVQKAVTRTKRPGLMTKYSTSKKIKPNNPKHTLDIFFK
#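 50 nM final substrate added after 15 min RT preincubation of 10 nM Pol kappa with compound; fluorescence read at 0 and 10 min.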
# Pol iota inh: inhibitors of human DNA polymerase iota; Pol iota fluorescent replication assay, 10 min; Potency, µM (highest dose often 115 µM), inactives show top-dose activity, negative = inhibition, actives largely listed as inhibitors; actives 1% (n = 390,000); AID 588590
#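 Fluorescent replication assay read twice, at 0 min and 10 min after adding 50 nM (final) substrate. Enzyme (10 nM) and compounds were first incubated 15 min at room temperature; enzyme-free buffer wells were negative controls.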
# Tb PGK inh: T. brucei PGK inhibition. actives 0.043% (n = 380,000). P07378. Potency, µM (doses to about 57.5 µM), for the others: top-dose activity change, negative = inhibition, most hits filed as inhibitors. PGK/GAPDH coupled, Kinase-Glo luminescence, 60 min; also: % is scaled to controls: 0 for no effect and ±100 for the full control effect; nearly all actives have a fitted effect of over 60% in size
#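 Recombinant glycosomal PGK reaction used 1,3-bisphosphoglycerate generated in-well by GAPDH (100nM final) in 100mM TEA pH 7.6, 5mM MgCl2, 0.01% Tween-20. After 60 minutes at room temperature, ATP was read by Kinase-Glo Plus luminescence end-point.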
# Pol beta inh: DNA polymerase beta (human) inhibition; P06746; Pol beta primer extension/strand displacement, fluorescence kinetic; Potency, µM (doses to about 114 µM), for the others: at the top dose activity change, negative = inhibition, most hits filed as inhibitors; actives 1.3% (n = 340,000); also: % is scaled to controls: 0 for no effect and ±100 for the full control effect
#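 Enzyme-only controls used 10 nM Pol beta; buffer lacking enzyme served as negative control. Compound preincubated 15 min, then 50 nM substrate added; 0 and 10 min reads at room temperature.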
# POLH inh: DNA polymerase eta (human) inhibition | AID 588591 | recombinant Pol eta, fluorescent DNA replication assay | Q9Y253 | actives 1.2% (n = 390,000) | Potency, µM (titrated, usually from 114 µM), for inactives: top-dose activity change, negative = inhibition, actives largely listed as inhibitors; also: % is scaled to controls: 0 for no effect and ±100 for the full control effect
#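 Fluorescent replication assay: 50 nM final substrate added after a 15 min room-temperature compound preincubation with 10 nM enzyme. Signal taken at 0 min and again at 10 min.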
# PGK validate: blocks T. brucei phosphoglycerate kinase; shares compounds with Pol kappa inh; TbPGK coupled GAPDH assay, Kinase-Glo luminescence; Potency, µM (titrated, usually from 57.5 µM), for inactives: at the top dose activity change, negative = inhibition, hits mostly inhibitors; actives 79% (n = 500); also: % is scaled to controls: 0 for no effect and ±100 for the full control effect; nearly all actives have a fitted effect of over 65% in size
# POLI cherry-pick: Confirm cherry-picked inhibitors of human polymerase iota; shares compounds with Pol kappa inh; Pol iota primer extension, TAMRA/BHQ fluorescence; Potency, µM, actives largely listed as inhibitors; actives 77% (n = 1,500); AID 720496
# * hit, by the source's call; i = inactive; ? = inconclusive; nt = no result given; [ ] = another dose, or the depositor's remark. Calls follow the shape of the dose curve; as a rule, active = well fitted curve in the direction sought with a large enough effect; inconclusive = small, poorly fitted or top-dose-only effect, or another doubt; inactive = no such curve, though single readings can be large; an effect the other way counts as inactive or inconclusive. Potency is read from the fitted curve at half-maximal effect.
SMILES,FEN1 inhibitor,Pol kappa inh,Pol iota inh,Tb PGK inh,Pol beta inh,POLH inh,PGK validate,others
CCc1ccc(OCc2nc(-c3ccc(-n4cccc4)cc3)no2)cc1,-1.5%,6.7%,-5.1%,nt,22.4%,nt,nt,
COc1cc(CC2COC(c3ccc(O)c(OC)c3)C2COC(C)=O)ccc1O (stereo unspecified),56.2µM*,22.4µM*,10µM*,?,6.31µM*,3.55µM*,8.19µM*,
O=C(N/N=C/c1cccnc1)c1ccccc1Cl,-12.4%,-4.5%,?,nt,-29.0%,-8.5%,nt,
COc1ccc(-c2noc(-c3cccc(OC)c3OC)n2)cc1,-0.1%,-7.5%,10.0%,i,-13.3%,-7.5%,nt,
c1ccc(CNc2ncnc3c2ncn3Cc2ccccc2)cc1,-22.8%,-24.8%,?,nt,nt,nt,nt,
O=C(C[n+]1cccc2cccc(O)c21)c1ccc(Cl)cc1,-3.7%,7.8%,43.4%,nt,nt,nt,nt,
Fc1cccc(CCN2CCNC[C@@H]2Cc2ccccc2)c1,-17.3%,-7.7%,?,?,nt,10.6%,?,
N=c1ccn2c(n1)O[C@H]1[C@@H](O)[C@@H](CO)O[C@H]12,nt,nt,-8.2%[58.9 µM],nt,-13.8%[57.1 µM],-1.8%[57.1 µM],nt,
Cc1cccc(NC(=O)COc2ccccc2C(=O)Nc2ccccc2)c1,-5.3%,5.6%,-11.4%,nt,nt,nt,nt,
CCOc1ccc2nc(NC(=O)c3ccoc3C)sc2c1,-7.1%,-4.5%,?,?,-20.6%,-16.2%,6.51µM*,
Cc1ccccc1CSCCNC(=O)CN(c1ccccc1)S(=O)(=O)N(C)C,-20.5%,-5.7%,-23.1%,-1.6%,16.7%,-2.4%,nt,
O=C(COC(=O)/C=C/c1ccc(F)cc1)NCc1ccco1,-9.1%,-9.0%,45.8%,-10.5%,5.0%,-14.0%,nt,
CC(C)C(=O)COc1c2occc2cc2ccc(=O)oc12,-8.3%,-14.8%,-0.6%,-2.4%,nt,?,nt,
O=C(CSc1nc2ccccc2c(=O)[nH]1)N1CCOCC1,6.0%,-4.0%,-3.8%,-9.9%,3.5%,8.9%,nt,
CCc1ccc(-n2c(SCC(=O)N3CCC(C(=O)O)CC3)nnc2-c2ccncc2)cc1,6.7%,-9.5%,61.7%,-4.7%,2.0%,4.8%,nt,
CN1CCC2(CC1)CCN(C(=O)c1cccc(F)c1)CC2,nt,-2.3%[60.1 µM],nt,nt,nt,nt,nt,
CCC(=O)N1c2ccccc2CC1C(=O)NCCN1CCN(c2cc(Cl)ccc2C)CC1 (stereo unspecified),-3.1%,-7.7%[60.1 µM],-2.8%,-4.5%,-20.4%,-7.2%,nt,
Cc1nc2cc(-c3ccccc3)sc2c(=O)n1N,-16.8%,-5.4%,38.4%,10µM*,10.7%,3.6%,8.19µM*,
CCC(=O)N1c2ccccc2CC1C(=O)NCCCN1CCN(c2ccc(OC)cc2)CC1 (stereo unspecified),-2.1%,-1.1%[60.1 µM],30.9%,?,-15.6%,-10.2%,-0.9%,
COc1ccc(-n2cccc2/C=C2\C(=N)N3N=C(c4ccco4)SC3=NC2=O)cc1,?,22.4µM*,?,?,5.62µM*,8.91µM*,3.66µM*,
COc1ccc(-c2cc3nc(C)n(N)c(=O)c3s2)cc1,-14.8%,-12.1%,10.4%,4.47µM*,-8.8%,-6.2%,4.11µM*,
COc1ccc(S(=O)(=O)N2CCOCC2)cc1NC(=O)c1cccc(-n2cccc2)c1,-16.3%,39.8µM*,7.08µM*,-14.3%,nt,2.51µM*,nt,POLI cherry-pick=?
COc1ccc(OC)c(N/C=C/C(=O)c2ccccc2)c1,-18.0%,-11.0%,-0.3%,?,20.7%,0.5%,18.3µM*,
CC(C)CCN1CCN(Cc2ccc3nsnc3c2)CC1CCO (stereo unspecified),5.4%,-17.9%,25.1%,?,-1.4%,-2.3%,-7.5%,
O=C(CSc1nc2nc(-c3cccs3)cc(C(F)(F)F)c2c(=O)[nH]1)Nc1c(F)c(F)c(F)c(F)c1F,-23.0%,-10.1%,?,-1.5%,23.4%,-15.3%,nt,
SMILES,FEN1 inhibitor,Pol kappa inh,Pol iota inh,Tb PGK inh,Pol beta inh,POLH inh,PGK validate,others
Cc1ccc(Cl)cc1NC(=O)Cn1nc2c(cc1=O)CC(C)CC2 (stereo unspecified),17.9%,-3.6%[60.1 µM],-5.8%,11.8%,8.6%,-1.7%,nt,
COc1ccccc1-c1nc(-c2ccccn2)no1,-0.9%,11.2%,-1.0%,?,20.0%,-15.1%,18.3µM*,
O=C(C[N+]12CN3CN(CN(C3)C1)C2)c1ccc(I)cc1,-9.3%,-10.4%,-0.6%,nt,nt,nt,nt,
COc1cccc2c1NC(C(=O)O)C1CC=CC21 (stereo unspecified),25.1µM*,7.94µM*,1µM*,?,1.78µM*,2.51µM*,8.19µM*,
c1ccc(-n2nnc3ccccc32)cc1,1.9%,18.7%,29.9%,-0.1%,5.9%,-5.2%,nt,
Cc1ccc(S(=O)(=O)NCc2ccc(C(=O)NCCc3ccc(S(N)(=O)=O)cc3)cc2)cc1,-1.5%,-13.4%,31.6µM*,-7.6%,?,?,nt,POLI cherry-pick=?
C=CCN1C=C2C(=O)C(C)(OC(=O)c3cnc4ccccc4n3)C(=O)C=C2C=C1/C=C/COC (stereo unspecified),-17.2%,?,?,i,nt,25.1µM*,nt,POLI cherry-pick=?
O=C(Cn1c2ccccc2c(=O)c2ccccc21)N/N=C/c1cc([N+](=O)[O-])ccc1N1CCCCCC1,-20.0%,-7.1%,45.4%,-1.5%,2.51µM*,2.82µM*,nt,POLI cherry-pick=?
Cc1cccc(/C(N)=N/OC(=O)c2ccc3c(c2)OCO3)c1,6.2%,-13.1%,-14.7%,?,-1.8%,-9.5%,10.3µM*,
Cc1cc(/C=C2\C=Cc3ccccc32)cc(C)c1N,-25.1%,-10.2%,39.1%,nt,nt,nt,nt,
Cc1ccccc1NC(=O)c1ccccc1OCC(=O)Nc1ccc(Br)cc1,-25.1%,-13.0%,10.5%,nt,nt,nt,nt,
O=C(O)Cc1cccc(=O)c(O)c1C(=O)O,?,?,22.4µM*,12.6µM*,nt,3.98µM*,5.17µM*,
CC(=O)c1ccc2c(c1)C1C=CCC1C(C(=O)O)N2 (stereo unspecified),12.6µM*,3.55µM*,1.58µM*,14.1µM*,31.6µM*,1µM*,9.19µM*,
